Out of some 5,500 compounds screened, about 2,000 (36%) were called active. Another 18% or so got no clear call; they are omitted. No stated cut-off is given here; in the data, active means normalized growth mostly below about 0.91 (no sharp cut-off); inconclusive means no clear call, values can overlap the other calls; inactive means mostly above about 0.92. This is one part of the list.
Experiment: chemical genetic growth profiling, strain panel (AID 1159580);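 further: tested at 20 µM; growth read once vehicle control cultures reached saturation at 30 °C; 1 = growth at the plate median or of vehicle wells; lower values mean less growth of the strain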
Conditions: growth OD

Measured: normalized growth

c1ccc([C@H]2CN3CCSC3=N2)cc1
inactive: S. cerevisiae deletion strains, locus YJR075W, strain HOC1, hits give low values 1.01 | S. cerevisiae deletion strains, locus YKL009W, strain mrt4, hits give low values 1.01 | S. cerevisiae deletion strains, locus YKL068W, hits give low values 1.01 | S. cerevisiae deletion strains, locus YKL085W, strain MDH1 (second series), hits give low values 0.999 | S. cerevisiae deletion strains, locus YKL085W, strain MDH1, hits give low values 0.999 | S. cerevisiae deletion strains, locus YKL160W, strain elf1, hits give low values 1.01 | S. cerevisiae deletion strains, locus YKL190W, strain CNB1, hits give low values 0.998 | S. cerevisiae deletion strains, locus YKR001C, strain vps1, hits give low values 1 | S. cerevisiae deletion strains, locus YKR026C, strain gcn3, hits give low values 1.02 | S. cerevisiae deletion strains, locus YKR091W, strain srl3, hits give low values 0.993 | S. cerevisiae deletion strains, locus YLL001W, strain dnm1, hits give low values 0.99 | S. cerevisiae deletion strains, locus YLL026W, hits give low values 1.01 | S. cerevisiae deletion strains, locus YLL041C, strain sdh2, hits give low values 1.01 | S. cerevisiae deletion strains, locus YLR027C, strain aat2, hits give low values 0.99 | S. cerevisiae deletion strains, locus YLR039C, strain RIC1, hits give low values 1.02 | S. cerevisiae deletion strains, locus YLR058C, strain SHM2, hits give low values 1.01 | S. cerevisiae deletion strains, locus YLR102C, strain apc9, hits give low values 1 | S. cerevisiae deletion strains, locus YLR113W, strain HOG1, hits give low values 1.08 | S. cerevisiae deletion strains, locus YLR221C, strain rsa3, hits give low values 0.979 | S. cerevisiae deletion strains, locus YLR258W, strain gsy2, hits give low values 1.02 | S. cerevisiae deletion strains, locus YLR262C, strain YPT6 (second series), hits give low values 0.999 | S. cerevisiae deletion strains, locus YLR262C, strain YPT6, hits give low values 0.992 | S. cerevisiae deletion strains, locus YLR268W, strain sec22, hits give low values 0.993 | S. cerevisiae deletion strains, locus YLR320W, strain mms22, hits give low values 0.988 | S. cerevisiae deletion strains, locus YLR330W, strain CHS5, hits give low values 1.01 | S. cerevisiae deletion strains, locus YLR342W, strain FKS1 (second series), hits give low values 1.02 | S. cerevisiae deletion strains, locus YLR342W, strain FKS1, hits give low values 1.01 | S. cerevisiae deletion strains, locus YLR357W, strain rsc2, hits give low values 1.03 | S. cerevisiae deletion strains, locus YLR370C, strain arc18, hits give low values 0.999 | S. cerevisiae deletion strains, locus YLR371W, strain rom2, hits give low values 1.01 | S. cerevisiae deletion strains, locus YLR384C, strain iki3, hits give low values 1.01 | S. cerevisiae deletion strains, locus YLR418C, strain cdc73, hits give low values 0.984 | S. cerevisiae deletion strains, locus YML016C, strain PPZ1, hits give low values 1 | S. cerevisiae deletion strains, locus YML032C, strain rad52, hits give low values 1.02 | S. cerevisiae deletion strains, locus YML120C, strain ndi1, hits give low values 0.988 | S. cerevisiae deletion strains, locus YML124C, strain tub3, hits give low values 1 | S. cerevisiae deletion strains, locus YMR058W, strain fet3, hits give low values 1 | S. cerevisiae deletion strains, locus YMR078C, strain ctf18, hits give low values 0.996 | S. cerevisiae deletion strains, locus YMR125W, strain sto1, hits give low values 1.01 | S. cerevisiae deletion strains, locus YMR129W, hits give low values 0.996 | S. cerevisiae deletion strains, locus YMR205C, strain PFK2, hits give low values 1.02 | S. cerevisiae deletion strains, locus YMR223W, strain ubp8, hits give low values 1.01 | S. cerevisiae deletion strains, locus YMR231W, strain pep5, hits give low values 1 | S. cerevisiae deletion strains, locus YMR263W, strain SAP30, hits give low values 1 | S. cerevisiae deletion strains, locus YMR307W, strain GAS1, hits give low values 1.03 | S. cerevisiae deletion strains, locus YNL067W, strain RPL9B, hits give low values 1 | S. cerevisiae deletion strains, locus YNL071W, strain lat1, hits give low values 1.04 | S. cerevisiae deletion strains, locus YNL128W, strain TEP1, hits give low values 1.01 | S. cerevisiae deletion strains, locus YNL153C, strain GIM3, hits give low values 0.988 | S. cerevisiae deletion strains, locus YNL183C, strain NPR1, hits give low values 0.983 | S. cerevisiae deletion strains, locus YNL209W, strain ssb2, hits give low values 0.984 | S. cerevisiae deletion strains, locus YNL233W, strain BNI4, hits give low values 1.01 | S. cerevisiae deletion strains, locus YNL248C, strain rpa49, hits give low values 1 | S. cerevisiae deletion strains, locus YNL250W, strain rad50, hits give low values 1.01 | S. cerevisiae deletion strains, locus YNL271C, strain bni1, hits give low values 1.01 | S. cerevisiae deletion strains, locus YNL298W, strain CLA4, hits give low values 1 | S. cerevisiae deletion strains, locus YNL307C, strain MCK1, hits give low values 1.02 | S. cerevisiae deletion strains, locus YNL322C, strain KRE1 (second series), hits give low values 0.979 | S. cerevisiae deletion strains, locus YNL322C, strain KRE1, hits give low values 1 | S. cerevisiae deletion strains, locus YNR049C, strain mso1, hits give low values 0.994 | S. cerevisiae deletion strains, locus YNR052C, strain pop2, hits give low values 1.01 | S. cerevisiae deletion strains, locus YOL006C, strain TOP1, hits give low values 1.02 | S. cerevisiae deletion strains, locus YOL012C, strain htz1 1.06 | S. cerevisiae deletion strains, locus YOL147C, strain pex11, hits give low values 1 | S. cerevisiae deletion strains, locus YOR001W, strain rrp6, hits give low values 0.961 | S. cerevisiae deletion strains, locus YOR061W, strain CKA2, hits give low values 1 | S. cerevisiae deletion strains, locus YOR069W, strain VPS5, hits give low values 0.995 | S. cerevisiae deletion strains, locus YOR070C, strain gyp1, hits give low values 1.01 | S. cerevisiae deletion strains, locus YOR080W, strain dia2, hits give low values 0.994 | S. cerevisiae deletion strains, locus YOR083W, strain WHI5, hits give low values 0.995 | S. cerevisiae deletion strains, locus YOR106W, strain vam3, hits give low values 1.02 | S. cerevisiae deletion strains, locus YOR136W, strain idh2, hits give low values 0.997 | S. cerevisiae deletion strains, locus YOR144C, strain elg1, hits give low values 1 | S. cerevisiae deletion strains, locus YOR184W, strain ser1, hits give low values 1.02 | S. cerevisiae deletion strains, locus YOR231W, strain MKK1, hits give low values 1.05 | S. cerevisiae deletion strains, locus YOR265W, strain rbl2, hits give low values 1 | S. cerevisiae deletion strains, locus YOR270C, strain vph1, hits give low values 1.02 | S. cerevisiae deletion strains, locus YOR290C, strain snf2, hits give low values 1.01 | S. cerevisiae deletion strains, locus YOR316C, strain cot1, hits give low values 1.01 | S. cerevisiae deletion strains, locus YPL051W, strain arl3, hits give low values 1.01 | S. cerevisiae deletion strains, locus YPL055C, strain LGE1, hits give low values 0.98 | S. cerevisiae deletion strains, locus YPL078C, strain atp4, hits give low values 1.02 | S. cerevisiae deletion strains, locus YPL106C, strain sse1, hits give low values 0.999 | S. cerevisiae deletion strains, locus YPL240C, strain hsp82, hits give low values 1 | S. cerevisiae deletion strains, locus YPL241C, strain CIN2, hits give low values 1.01 | S. cerevisiae deletion strains, locus YPL256C, strain CLN2, hits give low values 1.04 | S. cerevisiae deletion strains, locus YPR119W, strain clb2, hits give low values 1 | S. cerevisiae deletion strains, locus YPR141C, strain kar3, hits give low values 0.999 | S. cerevisiae deletion strains, locus YPR163C, strain tif3, hits give low values 1 | S. cerevisiae deletion strains, locus YPR167C, strain met16, hits give low values 0.998 | S. cerevisiae deletion strains, strain wtn01, hits give low values 0.997 | S. cerevisiae strains, strain wild type, hits give low values 1
